Results on 31 molecules are retold here after PubChem BioAssay (NCATS).

A short description of test [1]: qHTS to identify inhibitors of the type 1 interferon - major histocompatibility complex class I in skeletal muscle: primary screen against the NCATS Pharmaceutical Collection (AID 1347407).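 Further: luminescence of HiBiT knocked into endogenous HLA-B as interferon-induced MHC class I level.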 Further: potency means the concentration at half of the fitted maximal effect. The essentials: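 Immortalized human myoblasts (C25cl48) with HiBiT knocked into endogenous HLA-B*08:01 were stimulated with 4 ng/ml IFN-beta and treated with compounds (8-point, 1:5, top 46 uM final) for 24 h at 37 C; HiBiT lytic luminescence read.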

In test [2] the target is Protein phosphatase 1D (Homo sapiens) (UniProt O15297). In words: RapidFire Mass Spectrometry qHTS Assay for Modulators of WT P53-Induced Phosphatase 1 (WIP1) (AID 1347424). Further: series mostly up to about 63 µM. The method in brief: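 RapidFire MS readout of dephosphorylated VEPPL-S-QETFS product, with 1 uM isotope-labelled peptide standard. Reaction: 10 nM WIP1, 2 uM phosphopeptide substrate, 5 min, room temperature, after 1 h compound preincubation; stopped with 0.5% formic acid.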
Sequence of Protein phosphatase 1D (Homo sapiens) (O15297 whole entry, looked up): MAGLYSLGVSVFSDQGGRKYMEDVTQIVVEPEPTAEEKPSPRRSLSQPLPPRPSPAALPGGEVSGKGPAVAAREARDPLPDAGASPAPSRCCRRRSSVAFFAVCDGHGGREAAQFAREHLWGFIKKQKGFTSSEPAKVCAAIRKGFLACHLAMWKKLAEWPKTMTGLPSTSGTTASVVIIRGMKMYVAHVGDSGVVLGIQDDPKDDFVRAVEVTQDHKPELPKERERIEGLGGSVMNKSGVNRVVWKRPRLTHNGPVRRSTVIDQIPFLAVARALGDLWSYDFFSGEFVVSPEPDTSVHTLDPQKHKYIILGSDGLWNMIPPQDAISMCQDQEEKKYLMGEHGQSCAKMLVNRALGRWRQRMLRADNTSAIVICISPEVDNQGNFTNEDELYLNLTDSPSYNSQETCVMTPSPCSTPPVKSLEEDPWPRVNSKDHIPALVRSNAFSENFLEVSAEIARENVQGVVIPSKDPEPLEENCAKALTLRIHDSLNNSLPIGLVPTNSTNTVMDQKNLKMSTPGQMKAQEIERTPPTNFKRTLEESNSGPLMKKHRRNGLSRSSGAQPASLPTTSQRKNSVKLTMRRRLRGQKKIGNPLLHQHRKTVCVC
In general terms: Quantitative high-throughput screening tests each substance at several concentrations.

The target is the same in test [3]. In words: Rhodamine-PBP qHTS Assay for Modulators of WT P53-Induced Phosphatase 1 (WIP1) (AID 1347425). The method in brief:
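The read-out is the change in Rhodamine-PBP fluorescence (f1 - f0, ex 525/em 598 nm) as Pi is released, read each minute for 11 min. Final reaction: 5 nM WIP1, 10 uM phosphopeptide VEPPL-pS-QETFS, 10 uM Rh-PBP, 50 mM Tris-HCl pH 7.5, 30 mM MgCl2. Compound was preincubated with enzyme for 1 hour at room temperature.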

Results filed as inconclusive are left out. Where a call stands in place of a potency, no number is given. Active and inactive are the calls of the source. The call rests on the fitted dose curve; in most records, active means well fitted curve in the direction sought with a large enough effect; inconclusive means small, poorly fitted or top-dose-only effect, or another doubt; inactive means no such curve, though single readings can be large; an effect the other way counts as inactive or inconclusive. Numbered stars: 1 amine (or outer) side, 2 acyl side, 3 side chain; on linkers, the order of the positions; unused ones are H or OH. Bridge positions count the residues as written; N and C are the ends. Square brackets hold non-standard residues; d marks the D form. Peptide text beside a SMILES is read from it. I, II: the chains in the order shown. Actinocin(9to1) = Cc1c2oc3c(C)ccc(C(=O)[*:1])c3nc-2c(C(=O)[*:2])c(N)c1=O; NMeV = CN[C@H](C(=O)O)C(C)C; Sar = CNCC(=O)O

Turning to `COc1ccc(C2C(=O)c3ccccc3C2=O)cc1`, the Potency result in test [1] and in test [2] was “inactive” each time. In addition, the call in test [3] was inactive.
Take `CN=C(NC#N)Nc1ccc(C2=NNC(=O)CC2C)cc1` (stereo unspecified): the Potency result in test [1] and in test [2] was “inactive” each time. Further, the call in test [3] was inactive.
On to `CCCN1CCCC[C@H]1C(=O)Nc1c(C)cccc1C`, for which the Potency result in test [1] and in test [2] was “inactive” throughout. Besides, the call in test [3] was inactive.
On to `CC1(C)O[C@@H]2C[C@H]3[C@@H]4C[C@H](F)C5=CC(=O)CC[C@]5(C)[C@H]4[C@@H](O)C[C@]3(C)[C@]2(C(=O)CO)O1`, for which the Potency entry in test [1] and in test [2] was “inactive” in each case. Further, in test [3], the molecule was called inactive.
In the case of `CC1(C)OC[C@@H](COC(=O)CCc2ccc(OC[C@@H](O)CNCCNC(=O)N3CCOCC3)cc2)O1`, the Potency result in test [1] and in test [2] was “inactive” in each case. The call in test [3] was inactive.
`Nc1nc2ncc(CNc3ccc(C(=O)N[C@@H](CCC(=O)O)C(=O)O)cc3)nc2c(=O)[nH]1`: the Potency entry in test [1] and in test [2] was “inactive” throughout. The molecule was classed as inactive in test [3].
With `Cc1c(F)c(N2CCNC(C)C2)cc2c1c(=O)c(C(=O)O)cn2C1CC1` (stereo unspecified), the Potency entry in test [1] and in test [2] was “inactive” throughout. Also, in test [3], the call was inactive.
In the case of `CCCCS(=O)(=O)N[C@@H](Cc1ccc(OCCCCC2CCNCC2)cc1)C(=O)O`, the Potency entry in test [1] and in test [2] was “inactive” each time. Further, the result in test [3] was inactive.
Turning to `CCN(CCCc1ccccc1)CCCc1ccccc1`, the Potency result in test [1] and in test [2] was “inactive” in each case. Moreover, in test [3], the result was inactive.
For the molecule `CC(=O)OCC(=O)[C@@]1(O)CC[C@H]2[C@@H]3CCC4=CC(=O)C=C[C@]4(C)[C@H]3[C@@H](O)C[C@@]21C`, the Potency entry in test [1] and in test [2] was “inactive” throughout. Moreover, the result in test [3] was inactive.
Take `c1ccc(OCc2ccc(CCCN3CCOCC3)cc2)cc1`: the Potency entry in test [1] and in test [2] was “inactive” in each case. In addition, the molecule was called inactive in test [3].
Turning to `CCCCC(CC)CN=C(N)NC(N)=NCCCCCCN=C(N)NC(N)=NCC(CC)CCCC` (stereo unspecified), in test [1], the Potency is 14.9 µM (active). For the same molecule, the Potency entry in test [2] was “inactive”. Besides, in test [3], the result was inactive.
In the case of `CCOC(=O)n1ccn(C)c1=S`, the Potency entry in test [1] and in test [2] was “inactive” each time. Also, in test [3], the call was inactive.
For the molecule `C=C1C(=C/C=C2\CCC[C@]3(C)[C@@H]([C@H](C)/C=C/[C@@H](O)C4CC4)CC[C@@H]23)C[C@@H](O)C[C@@H]1O`, the Potency entry in test [1] and in test [2] was “inactive” each time. In addition, the call in test [3] was inactive.
In the case of `C[C@@H]1C[C@H]2[C@@H]3C[C@H](F)C4=CC(=O)C(Cl)=C[C@]4(C)[C@@]3(F)[C@@H](O)C[C@]2(C)[C@@]1(O)C(=O)CO`, the Potency entry in test [1] and in test [2] was “inactive” in each case. Moreover, the outcome in test [3] was inactive.
Turning to `O=C1OC2(c3ccc(O)cc3Oc3cc(O)ccc32)c2ccccc21`, the Potency result in test [1] and in test [2] was “inactive” in each case. For the same molecule, the molecule was called inactive in test [3].
In the case of `CN1CCN(CCCN2c3ccccc3Sc3ccc(S(=O)(=O)N(C)C)cc32)CC1`, the Potency result in test [1] and in test [2] was “inactive” throughout. For the same molecule, the molecule was called inactive in test [3].
Regarding `OCc1ccccc1O`, the Potency entry in test [1] and in test [2] was “inactive” throughout. Besides, the molecule was called inactive in test [3].
As for `CCN1CCCC1=O`, the Potency entry in test [1] and in test [2] was “inactive” in each case. The outcome in test [3] was inactive.
As to `Cc1ncc(CSSCc2cnc(C)c(O)c2CO)c(CO)c1O`, the Potency result in test [1] and in test [2] was “inactive” each time. The molecule was called inactive in test [3].
For `O=C(OCCOCCO)c1ccccc1Nc1cccc(C(F)(F)F)c1`, the Potency entry in test [1] and in test [2] was “inactive” in each case. The outcome in test [3] was inactive.
Regarding `COc1cc(OC)cc(OC)c1`, the Potency result in test [1] and in test [2] was “inactive” throughout. Also, the outcome in test [3] was inactive.
Regarding `COC(=O)C1=C(C)NC(C)=C(C(=O)O[C@@H]2CCCN(Cc3ccccc3)C2)[C@@H]1c1cccc([N+](=O)[O-])c1`, the Potency entry in test [1] and in test [2] was “inactive” throughout. In addition, in test [3], the molecule was called inactive.
Take `CC(C)N=C(N)/N=C(\N)Nc1ccc(Cl)cc1`: the Potency entry in test [1] and in test [2] was “inactive” in each case. Further, in test [3], the molecule was called inactive.
As for `NC[C@H]1O[C@H](O[C@H]2[C@H](O)[C@@H](O[C@H]3O[C@H](CO)[C@@H](O)[C@H](N)[C@H]3O)[C@H](N)C[C@@H]2N)[C@H](N)[C@@H](O)[C@@H]1O`, the Potency entry in test [1] was “inactive”. Also, the molecule was classed as inactive in test [3].
As for `O=c1c(-c2ccccc2)c1-c1ccccc1`, the Potency result in test [1] and in test [2] was “inactive” each time. Besides, in test [3], the molecule was called inactive.
As for `CC(C)(Oc1ccc(Cl)cc1)C(=O)O`, the Potency result in test [1] and in test [2] was “inactive” throughout. Besides, the call in test [3] was inactive.
Regarding `CCCCC1=NC2(CCCC2)C(=O)N1Cc1ccc(-c2ccccc2-c2nn[nH]n2)cc1`, the Potency entry in test [1] and in test [2] was “inactive” each time. In addition, in test [3], the call was inactive.
Regarding `CN=C(NC#N)NCCSCc1csc(N=C(N)N)n1`, the Potency entry in test [1] and in test [2] was “inactive” in each case. The molecule was called inactive in test [3].
As for `CC(=O)N/N=C/c1ccc([N+](=O)[O-])o1`, the Potency result in test [1] and in test [2] was “inactive” in each case. Also, the result in test [3] was inactive.
Take `Cc1c2oc3c(C)ccc(C(=O)N[C@@H]4C(=O)N[C@H](C(C)C)C(=O)N5CCC[C@H]5C(=O)N(C)CC(=O)N(C)[C@@H](C(C)C)C(=O)O[C@@H]4C)c3nc-2c(C(=O)N[C@@H]2C(=O)N[C@H](C(C)C)C(=O)N3CCC[C@H]3C(=O)N(C)CC(=O)N(C)[C@@H](C(C)C)C(=O)O[C@@H]2C)c(N)c1=O` (I: T[dV]P[Sar][NMeV] / II: T[dV]P[Sar][NMeV]; ester I:1-I:C, II:1-II:C; linker I:N-II:N via Actinocin(9to1)): the Potency in test [1] is 0.938 µM (active). In addition, the result in test [3] was inactive.
